SARS PLP yeast: blocks SARS-CoV papain-like protease in a yeast assay | S. cerevisiae expressing SARS-CoV PLpro, growth rescue | Potency, µM (doses to about 32.9 µM), without a hit: at the highest dose activity, positive = growth rescue, most hits filed as activators | actives 0.19% (n = 330,000) | AID 485353; calls by dose curve; further: potency means the concentration at half of the fitted maximal effect; 0% is about no effect; nearly all actives have a fitted effect of over 55% in size
Cycloheximide cs: affects cycloheximide protein synthesis inhibition readout, counter-screen. cell reporter, cycloheximide protein synthesis inhibition counterscreen. max response, %. actives 12% (n = 300,000). AID 2314; in the data active means max response mostly above about 13%, no sharp cut-off; inactive means mostly below about 14%; further: read at 38.3 µM for the half of the compounds with a filed dose; 0% is about no effect
AmpC inh no detg: inhibitors of E. coli AmpC beta-lactamase without detergent | AmpC nitrocefin hydrolysis, absorbance 480 nm, 0.0001% Triton | P00811 | actives 0.52% (n = 330,000) | Potency, µM (top dose mostly 57.1 µM), for inactives: top-dose activity change, negative = inhibition, usual class: inhibitors;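 further: potency means the concentration at half of the fitted maximal effect; plate controls were no compound for no effect and no enzyme for full effect; nearly all actives have a fitted effect of over 20% in size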
Target sequence (P00811 whole entry, looked up): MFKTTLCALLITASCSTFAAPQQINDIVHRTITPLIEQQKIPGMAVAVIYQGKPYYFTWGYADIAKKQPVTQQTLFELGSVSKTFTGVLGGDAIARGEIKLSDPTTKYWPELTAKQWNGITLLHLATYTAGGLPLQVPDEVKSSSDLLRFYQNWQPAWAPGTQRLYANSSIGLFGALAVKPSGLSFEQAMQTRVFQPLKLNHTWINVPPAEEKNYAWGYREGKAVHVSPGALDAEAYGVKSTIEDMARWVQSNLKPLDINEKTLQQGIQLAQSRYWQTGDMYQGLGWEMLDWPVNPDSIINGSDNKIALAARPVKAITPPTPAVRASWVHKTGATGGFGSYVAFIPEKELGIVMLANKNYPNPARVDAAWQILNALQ
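20 mM phosphate pH 7.0 + 0.01% (detergent screen) or 0.0001% Triton X-100; 5.3 nM AmpC reagent; cpd preinc 15 min RT; nitrocefin (800 uM stock) to start; A480 q20 s × 4 min; Activity was normalised to no-enzyme and no-compound control wells.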
AmpC detergent: AmpC beta-lactamase inhibition with detergent present. AID 485294. AmpC hydrolysis of nitrocefin, absorbance 480 nm, 0.01% Triton. Potency, µM (doses to about 114 µM), without a hit: top-dose activity change, negative = inhibition, usual class: inhibitors. actives 0.041% (n = 370,000);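 further: potency means the concentration at half of the fitted maximal effect; 0% = no-compound wells and -100% = no-enzyme wells; nearly all actives have a fitted effect of over 25% in size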
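20 mM phosphate pH 7.0 + 0.01% (detergent screen) or 0.0001% Triton X-100; 5.3 nM AmpC reagent; cpd preinc 15 min RT; nitrocefin (800 uM stock) to start; A480 q20 s × 4 min; Activity was normalised to no-enzyme and no-compound control wells.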
AMA1 RON2 block: AMA1-RON2 (P. falciparum) interaction inhibition; AID 720542; Potency, µM (series often up to 58.2 µM), for the others: at the top dose activity change, negative = inhibition, actives largely listed as inhibitors; actives 0.2% (n = 360,000); AlphaScreen AMA1-biotinylated RON2 peptide binding;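 further: potency means the concentration at half of the fitted maximal effect; 0% = vehicle wells and -100% = peptide control; nearly all actives have a fitted effect of over 45% in size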
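AMA1 (3D7) with his tag at 25 nM final met compounds first, then biotinylated RON2 peptide at 25 nM; detection used donor plus acceptor beads, 10 µg/mL apiece, read by AlphaScreen after 30 min at room temperature.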
Shiga inhibitor: Shiga toxin inhibition. Vero cells, Shiga toxin protein synthesis inhibition reporter. inhibition, % at 38.7 µM. actives 9.2% (n = 290,000); in the data active means inhibition mostly above about 28%, no sharp cut-off; inactive means mostly below about 43%; further: 0% is about no effect
An asterisk follows results filed as active; [ ] = dose if it differs, or a comment. This is one part of a sample in which hits are shown more often than they occur. Unless noted, the call rests on the fitted dose curve; in most records, active means well fitted curve in the direction sought with a large enough effect; inconclusive means small, poorly fitted or top-dose-only effect, or another doubt; inactive means no such curve, though single readings can be large; an effect the other way counts as inactive or inconclusive.

What do the screens show for `COc1cc(C)ccc1OCc1cc(C(=O)N2C[C@H]3CC[C@H]2C3)no1`?
SARS PLP yeast: inconclusive; Cycloheximide cs: 20.5*; AmpC inh no detg: 56.4%; AmpC detergent: -4.9%; AMA1 RON2 block: -9.3%; Shiga inhibitor: 22.5

Results for O=C(Nc1cccc(F)c1)Nc1ccccn1 ?
SARS PLP yeast: 2.1%; Cycloheximide cs: 49.5*; AmpC inh no detg: -28.4%; AmpC detergent: 3.1%; AMA1 RON2 block: inconclusive; Shiga inhibitor: 60.7*

How did O=C1CCCc2[nH]c(-c3ccccc3)nc21 do in these assays?
SARS PLP yeast: -0.7%; Cycloheximide cs: 37.2*; AmpC inh no detg: 19.1%; AmpC detergent: -5.7%; AMA1 RON2 block: -1.4%; Shiga inhibitor: 59.5*

Results for COc1ccccc1N1CCN(C(=O)CCc2ccc(S(=O)(=O)NC(C)C)cc2)CC1 ?
SARS PLP yeast: -3.5%; Cycloheximide cs: 9.1; AmpC inh no detg: 85.3%; AmpC detergent: -16.3%; AMA1 RON2 block: -6.0%; Shiga inhibitor: 14.1

Results for CN1c2ccc([N+](=O)[O-])cc2CC2(C(=O)NC(=O)NC2=O)C1c1ccccc1 (centres undefined) ?
SARS PLP yeast: 16.7%; Cycloheximide cs: -2.0; AmpC inh no detg: 3.98µM*; AmpC detergent: -11.1%; AMA1 RON2 block: -21.6%; Shiga inhibitor: -4.2

How did O=C(Nc1ccccc1)c1ccc(COc2ccccc2)cc1 do in these assays?
SARS PLP yeast: 0.1%; Cycloheximide cs: 9.6; AmpC inh no detg: -0.5%; AmpC detergent: -5.2%; AMA1 RON2 block: -1.4%; Shiga inhibitor: 27.4

Results for CCC(=O)NNc1ncnc2ccccc12 ?
SARS PLP yeast: 12.9%; Cycloheximide cs: 0.6; AmpC inh no detg: -10.9%; AmpC detergent: -16.9%; AMA1 RON2 block: 0.0%; Shiga inhibitor: -9.5

Results for Cc1ccc(NC(=S)N2CCC(NC(=O)c3ccc(C)cc3)CC2)cc1 ?
SARS PLP yeast: -0.2%; Cycloheximide cs: 7.8; AmpC inh no detg: -19.6%; AmpC detergent: 0.4%; AMA1 RON2 block: 5.0%; Shiga inhibitor: 11.6

What do the screens show for `COc1ccc(C2NC(=S)NC(C)=C2C(=O)Nc2ccccn2)cc1` (centres undefined)?
SARS PLP yeast: 0.1%; Cycloheximide cs: 36.3*; AmpC inh no detg: -24.3%; AmpC detergent: inconclusive; AMA1 RON2 block: -8.6%; Shiga inhibitor: 34.1*

Results for CC(C)(/C=N/O)/[N+]([O-])=C/c1ccco1 ?
SARS PLP yeast: 1.4%; Cycloheximide cs: 20.1; AmpC inh no detg: -17.1%; AmpC detergent: -15.9%; AMA1 RON2 block: 6.0%; Shiga inhibitor: -6.7

What do the screens show for `COc1ccc(-n2c(CNc3ccc(C)cc3)nnc2SCc2ccccc2)cc1`?
SARS PLP yeast: -6.2%; Cycloheximide cs: 3.9; AmpC inh no detg: 26.8%; AmpC detergent: 4.0%; AMA1 RON2 block: -29.7%; Shiga inhibitor: -3.7

Results for Cc1ccccc1CNC(=O)C1CCN(c2nn3cc(-c4ccc(F)cc4)nc3s2)CC1 ?
AmpC detergent: -0.3%

What do the screens show for `COc1ccc(/C=C/C(=O)c2ccc(Cl)cc2)c(OC)c1`?
SARS PLP yeast: -10.4%; Cycloheximide cs: 43.3*; AmpC inh no detg: 24.2%; AmpC detergent: -8.5%; AMA1 RON2 block: -23.7%; Shiga inhibitor: 80.0*

Results for O=C(N/N=C/c1cn(-c2ccccc2)nc1-c1cc2ccccc2o1)c1ccncc1 ?
SARS PLP yeast: -23.4%; Cycloheximide cs: 84.7*; AmpC inh no detg: 34.1%; AmpC detergent: -4.2%; AMA1 RON2 block: 2.4%[11.6 µM]; Shiga inhibitor: 131.9*

Results for COc1ccc(-n2nc([N+](=O)[O-])c(=NCc3ccco3)n2O)cc1 ?
SARS PLP yeast: 7.5%; Cycloheximide cs: 29.7*; AmpC inh no detg: -23.7%; AmpC detergent: 5.4%; AMA1 RON2 block: 8.0%; Shiga inhibitor: 80.5*

What do the screens show for `COC(=O)c1ccc(-n2c(C)cc(C(=O)CSc3ccc(NC(C)=O)cc3)c2C)cc1`?
SARS PLP yeast: -39.5%; Cycloheximide cs: -3.5; AmpC inh no detg: 95.5%; AmpC detergent: inconclusive; AMA1 RON2 block: inconclusive; Shiga inhibitor: -7.0

What do the screens show for `Cc1ccc(NC(=O)Cn2c(=S)[nH]c3ccccc32)cc1`?
SARS PLP yeast: 1.7%; Cycloheximide cs: 21.9*; AmpC inh no detg: -25.5%; AmpC detergent: -6.3%; AMA1 RON2 block: 52.2%; Shiga inhibitor: 41.7

Results for O=C(O)c1ccc(Cl)c(S(=O)(=O)Nc2ccc(OCc3ccccc3)cc2)c1 ?
SARS PLP yeast: 2.9%; Cycloheximide cs: 23.4*; AmpC inh no detg: inconclusive; AmpC detergent: -9.4%; AMA1 RON2 block: -17.3%; Shiga inhibitor: 61.9*

Results for CCN(Cc1ccncc1)C(=O)c1ccco1 ?
SARS PLP yeast: 2.7%; Cycloheximide cs: -2.6; AmpC inh no detg: 4.8%; AmpC detergent: -6.7%; AMA1 RON2 block: -16.4%; Shiga inhibitor: -7.8

Results for O=C(Nc1ccccc1Cl)c1cc2ccccc2o/c1=N\O ?
SARS PLP yeast: -12.4%; Cycloheximide cs: 40.9*; AmpC inh no detg: -25.6%; AmpC detergent: -8.0%; AMA1 RON2 block: -8.1%; Shiga inhibitor: 123.4*

Results for Cc1cc(C)cc(N(CC(=O)NCc2ccc(F)cc2)C(=O)c2snc(C(N)=O)c2N)c1 ?
SARS PLP yeast: -0.1%; Cycloheximide cs: 0.8; AmpC inh no detg: 12.9%; AmpC detergent: 3.3%; AMA1 RON2 block: -8.8%; Shiga inhibitor: -1.6

How did O=C(Nc1ccc(NC(=O)c2cccnc2Cl)cc1)c1cccc(Cl)c1 do in these assays?
SARS PLP yeast: -0.7%; Cycloheximide cs: 21.0; AmpC inh no detg: -22.3%; AmpC detergent: -4.9%; AMA1 RON2 block: -9.7%; Shiga inhibitor: 39.6*

What do the screens show for `O=C(Cc1ccccc1)NN=Cc1ccccc1`?
AMA1 RON2 block: 1.3%

Results for C/C(CC(=O)Nc1ccc(N(C)C)cc1)=N\NC(=O)c1ccc(F)cc1 ?
SARS PLP yeast: 1.3%; Cycloheximide cs: 31.0*; AmpC inh no detg: -1.0%; AmpC detergent: inconclusive; AMA1 RON2 block: 43.2%; Shiga inhibitor: 36.0*

Results for Cc1nc2cc(Cl)c(Cl)cc2n1CCCO ?
SARS PLP yeast: 0.2%; Cycloheximide cs: -2.4; AmpC inh no detg: -0.6%; AmpC detergent: -1.6%; AMA1 RON2 block: 3.4%; Shiga inhibitor: -4.9

What do the screens show for `O=C(Nc1ccc(Cc2ccncc2)cc1)C1CC1`?
SARS PLP yeast: -0.8%; Cycloheximide cs: -0.7; AmpC inh no detg: -41.0%; AmpC detergent: 3.3%; AMA1 RON2 block: -2.1%; Shiga inhibitor: 26.8

Results for COc1ccc(C(=O)/C=C/c2ccccc2)c(O)c1 ?
SARS PLP yeast: -14.2%; Cycloheximide cs: 69.7*; AmpC inh no detg: inconclusive; AmpC detergent: -9.0%; AMA1 RON2 block: -24.1%; Shiga inhibitor: 53.6*

What do the screens show for `Cc1csc(N=Nc2ccc(N(C)C)cc2)[n+]1[O-]`?
AMA1 RON2 block: 14.1µM*

Results for CC(Sc1nnc(-c2ccco2)n1C)C(=O)NC1CCCC1 (centres undefined) ?
SARS PLP yeast: 0.1%; AmpC inh no detg: -22.4%; AmpC detergent: 6.4%; AMA1 RON2 block: -2.4%

How did CCOC(=O)C(NC(=O)c1ccccc1)=C1CCCCC1 do in these assays?
SARS PLP yeast: 10.4%; Cycloheximide cs: -0.3; AmpC inh no detg: -5.3%; AmpC detergent: -7.3%; AMA1 RON2 block: -6.6%; Shiga inhibitor: -4.5

What do the screens show for `COc1ccc(CCC(=O)N2CCCC(Nc3ccc(OC)cc3)C2)cc1` (centres undefined)?
SARS PLP yeast: -2.1%; Cycloheximide cs: -3.0; AmpC inh no detg: 20.2%; AmpC detergent: -0.5%; AMA1 RON2 block: -6.7%; Shiga inhibitor: -3.8
